Assay outcomes from PubChem BioAssay.
Shiga inhibitor: Shiga toxin inhibition | Vero cells, Shiga toxin protein synthesis inhibition reporter | inhibition, % at 38.7 µM | actives 9.2% (n = 290,000) | AID 2315; in the data active = inhibition mostly above about 28%, no sharp cut-off; inactive = mostly below about 43%
SARS PLpro yeast: inhibitors of SARS-CoV papain-like protease in yeast; actives 0.19% (n = 330,000); S. cerevisiae expressing SARS-CoV PLpro, growth rescue; Potency, µM (series often up to 32.9 µM), actives largely listed as activators; also: nearly all actives have a fitted effect of over 55% in size
Pf growth 96h: inhibits malaria parasite growth, 96 h; P. falciparum luciferase reporter growth, 96 h; Potency, µM (highest dose often 28.7 µM), most hits filed as inhibitors; actives 6.9% (n = 320,000); active = well fitted inhibition curve with a large enough effect; inconclusive = small, poorly fitted or top-dose-only effect, or another doubt; inactive = no such curve, though single readings can be large or run the other way
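Infected RBCs, 2% Hct / 0.05% parasitemia final; luciferase-reporter P. falciparum; cpd 96 h, 37 C, 5% CO2; luciferase detection reagent; luminescence.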
Pf growth 48h: inhibits P. falciparum growth in the first generation, 48 h | Potency, µM (titrated, usually from 28.7 µM), usual class: inhibitors | actives 5.9% (n = 310,000) | P. falciparum luciferase growth in erythrocytes, 48 h; active = well fitted inhibition curve with a large enough effect; inconclusive = small, poorly fitted or top-dose-only effect, or another doubt; inactive = no such curve, though single readings can be large or run the other way
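Luciferase-expressing parasites in RBCs, 2% Hct / 0.1% parasitemia final; RPMI 1640 + 0.5% Albumax; 37 C, 5% CO2, one generation; luminescence read-out, lower signal = inhibition.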
NS1 inh: influenza NS1 inhibition; AID 2326; actives 0.4% (n = 270,000); Potency, µM (doses to about 46.1 µM); also: actives are rising curves; nearly all actives have a fitted effect of over 50% in size
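Recovery from NS1-induced slow growth read by OD600 in budding yeast switched to galactose assay medium (pH 6.0, -URA) at 1:100 dilution. Compound 23 nl per well; the matching strain lacking NS1 serves as control.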
CHX counter: counter-screen for Shiga toxin inhibitors: cycloheximide protein synthesis inhibition. max response, %. actives 12% (n = 300,000). cell reporter, cycloheximide protein synthesis inhibition counterscreen; in the data active = max response mostly above about 13%, no sharp cut-off; inactive = mostly below about 14%; also: read at 38.3 µM for the half of the compounds with a filed dose
A number is an active result; – = inactive; ? = inconclusive; · = no result shown; ! = a repeat was not active; [ ] = dose if it differs, or a comment. Rows were chosen to be rich in hits. Some 21% of all compounds tested hit in one or more screens of this group. Unless noted, calls follow the shape of the full dose curve.

SMILES	Shiga inhibitor	SARS PLpro yeast	Pf growth 96h	Pf growth 48h	NS1 inh	CHX counter
CCS(=O)(=O)N1CCC(c2nc3ccccc3[nH]2)CC1	–	–	–	–	–	–
O=C(O)c1ccc(-c2nc(-c3ccc(Cl)c(Cl)c3)cs2)cc1	141	–	–	–	·	37
Cc1n[nH]c(C)c1S(=O)(=O)Nc1ccc2c(c1)OCCO2	36	–	–	–	–	51
O=C(CSc1ncn[nH]1)c1ccc(OC(F)F)cc1	–	–	–	–	–	14
N=C1SCC(=O)N1/N=C/c1ccccc1	53	–	?	–	·	24
CC(C)CC(C)N1CCC(n2nccc2NC(=O)CCc2ccccc2)CC1 (stereo not drawn)	–	–	?	–	–	–
CCn1cc(SCC(=O)NCC2CCCO2)c2ccccc21 (stereo not drawn)	–	–	–	–	–	6.6
COc1ccc(C(CC(=O)Nc2ccccn2)N2Cc3ccccc3C2=O)cc1 (stereo not drawn)	88	–	–	–	–	30
COC(=O)c1ccc(NC(=O)C2C3C=CC(O3)C2C(=O)O)cc1 (stereo not drawn)	30	–	–	–	–	20
COc1ccc(Cc2nc3ccc(C(=O)N4CCN(C)C(C)C4)cc3o2)cc1OC (stereo not drawn)	–	–	–	–	–	10.8
O=C(CSc1cn(CC(=O)N2CCCCCC2)c2ccccc12)NCC1CCCO1 (stereo not drawn)	–	–	?	–	·	–
O=C(CNS(=O)(=O)c1c(Cl)cccc1Cl)N1CCCCCC1	·	–	?	–	–	–
Nc1[nH]c(N=NC(=O)c2ccccc2)c2ccccc12	84	–	–	–	–	53
COCCn1c(C)c(C)c(S(=O)(=O)c2ccccc2)c1N	–	–	–	–[0.00184 µM]	–	–
COc1ccc2nc(NC(=O)CCNC(=O)c3ccccc3Cl)sc2c1	77	–	–	–	·	33
Cc1ccc(Cn2ncc(Cl)c(Cl)c2=O)cc1	–	–	?	–	–	–
Nc1c(C(=O)NCCc2ccccc2)nnn1Cc1ccccc1	43	–	·	–	–	30
Cc1csc(=Nc2c(C)n(C)n(-c3ccccc3)c2=O)n1Cc1ccccc1	–	–	–	–	–	–
COc1ccc(Cc2nnc(Nc3ccc(C)cc3)o2)cc1OC	–	–	?	2.9µM	–	–
Cc1oncc1-c1csc(-c2ccccc2)n1	64	–	–	–	·	51
O=C(CSc1ccccn1)Nc1ccc2c(c1)C(=O)c1ccccc1C2=O	–	–	–	–	–	43.1
O=c1[nH]c(=S)n(C2CC2)c(O)c1/C=N/Nc1ccccc1	65	–	–	–	–	24
Cc1ccc(SCCC(=O)NC(C)C)cc1	–	–	–	–	–	–
N#C/C(=C/Nc1ccccc1F)S(=O)(=O)c1ccc(Cl)cc1	–	–	–	–[0.00184 µM]	–	–
CCCCC(=O)N/N=C/c1c(O)n(C2CC2)c(=S)[nH]c1=O	–	–	–	–	–	–
SMILES	Shiga inhibitor	SARS PLpro yeast	Pf growth 96h	Pf growth 48h	NS1 inh	CHX counter
N#Cc1nc(-c2cccs2)oc1NCC1CCCO1 (stereo not drawn)	–	–	–	–	–	9.3
CC(=O)N1CCN(c2nnc(-c3ccc(C)cc3)c3ccccc23)CC1	–	–	?	?	–	–
CCC(C(=O)Nc1cc(C(=O)O)ccc1C)c1ccccc1 (stereo not drawn)	–	–	–	–	–	–
Cc1nn(C)cc1S(=O)(=O)Nc1ccc2c(c1)OCCO2	69	–	?	–	–	72
COc1cc(NC(=O)c2nnn(Cc3ccc(SC)cc3)c2N)cc(OC)c1	–	–	12µM	·	–	–
Cc1c(CCC(=O)NCCCn2ccnc2)c(=O)oc2cc3occ(C(C)(C)C)c3cc12	–	–	?	?	–	–
C/C(=N\NC(=O)c1ccc(CSc2nncn2C)cc1)c1cccs1	107	–	–	–	–	28
O=C(Nc1ccc(O)c(C(=O)O)c1)Oc1ccccc1	–	–	–	–	–	–
COc1ccc(CNS(=O)(=O)NCc2ccc(C)cc2)cc1OC	–	–	–	–	·	–
O=C(Nc1ccc(Cl)c(Cl)c1)N1CCOCC1	37.0	–	–	–	–	–
c1ccc(-c2noc(CC3CCCCC3)n2)nc1	81.8	–	–	–	–	49.8
CC(NC(=O)CCNS(=O)(=O)c1cccc2nonc12)c1ccccc1 (stereo not drawn)	–	–	?	–	–	–
CCOC(=O)c1sc(=S)n(-c2cc(F)ccc2F)c1N	–	–	–	–	–	–
COc1ccc(-c2nc3cc(NC(=O)Cc4ccc(OC)c(OC)c4)ccc3o2)cc1	34	–	4.1µM	–	–	25
CCN(C(=S)Nc1ccc(C(C)=O)cc1)C1CCCCC1	–	–	–	–	·	–
N/C(=N\OC(=O)c1cccs1)c1ccccc1	80.2	–	?	–	–	35.3
CC1CCCN(C(=O)CCNS(=O)(=O)c2ccc3c(c2)oc(=O)n3C)C1 (stereo not drawn)	–	–	?	–	–	–
Cc1oc2cc3oc(=O)c(CCC(=O)NCCCn4ccnc4)c(C)c3cc2c1C	–	–	?	–	–	7.8
O=C(Nc1ccc(F)cc1F)NC1CC1	–	–	–	–	·	–
O=C(NC(=S)NC1CCN(Cc2ccccc2)CC1)c1ccc(F)cc1	–	–	?	·	–	–
COc1ccc(/C(C)=N/NC(=O)c2ccc(CSc3nncn3C)cc2)cc1	–	–	4.1µM	?	·	–
CN(C)CC/C=C1/c2ccccc2Sc2ccc(Cl)cc21	–	–	?	10µM	–	–
CC(=O)/C(=N\Nc1ccccc1)Sc1nncn1C	–	–	–	–	–	–
O=C(CSc1n[nH]c(-c2ccccc2F)n1)NCC(=O)Nc1ccc(F)c(F)c1F	–	–	–	–	·	–
CN(C)C(=O)C(CCN1CCC(O)(c2ccc(Cl)cc2)CC1)(c1ccccc1)c1ccccc1	–	–	2.9µM!	2.9µM	–	–
SMILES	Shiga inhibitor	SARS PLpro yeast	Pf growth 96h	Pf growth 48h	NS1 inh	CHX counter
COc1ccc(CNS(=O)(=O)c2cc(-c3cc(C)no3)ccc2C)cc1OC	–	–	?	–	–	–
COc1ccc(-c2nc(C#N)c(NCCCN3CCOCC3)o2)cc1	–	?	–	–	?	–
O=C(COC(=O)Cc1ccccc1[N+](=O)[O-])NNC(=O)c1ccc([N+](=O)[O-])cc1	·	–	–	–	·	·
CCCCn1c(N)c(N(CCOC)C(=O)COC(=O)C(C)Oc2ccc(Cl)cc2)c(=O)[nH]c1=O (stereo not drawn)	·	–	–	–	·	·
CCc1ccccc1-n1ncc(C(=O)Nc2ccccc2OC)c1C	–	–	13µM	12µM	–	–
O=c1oc(-c2ccc(Cl)c(Cl)c2)nn1-c1ccc(C(F)(F)F)cn1	–	–	–	?	–	–
O=C(CNCc1ccccc1Cl)Nc1ccc2c(c1)OCCO2	87	–	–	–	–	45
